PubChem BioAssay AID2094 (Broad Institute, 2009)
Hit rate of the full screen: of about 300,000 compounds, about 1,200 (0.4%) were called active. Cut-off read from the data, not from the text of the source: active = activity change below about -75% (passing the limit was not always enough); inconclusive = no clear call, values can overlap the other calls. The sample as a whole holds a higher share of actives than the screen did.

Experiment: Vibrio harveyi AI-2 quorum sensing modulators, primary screen, JMH597 strain, luminescence/OD600 ratio (AID 2094);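 note: luminescence divided by OD600 gain over 9 h not by final OD600 alone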
Conditions: Vibrio harveyi JMH597 AI-2 luminescence/OD600 ratio, 9 h; at 7.5 µM; active compounds read low; 0 = neutral-control median; strain lacks LuxN and CqsS sensors

Activity change, active:
Cc1cc(C(=O)N/N=C/c2cc([N+](=O)[O-])cc(C)c2O)n[nH]1 -86.5%, CCCCCc1ccc(-c2ccc(C(=O)O)cc2)nc1 -76%, Cc1ccccc1C(=O)Nc1ccc(N2CCCCCC2)cc1 -80.7%, O=C(O)c1ccc(N/N=C/c2cn(-c3ccccc3)nc2-c2cccs2)cc1 -83.5%, O=C(CCC(=O)c1cccs1)Nc1nc2ccccc2s1 -87.3%, Cc1ccccc1NC(=O)CCOc1ccccc1 -83.3%, O=C(Nc1ccc(F)c(Cl)c1)C1CCN(S(=O)(=O)c2cccnc2)CC1 -93.8%, O=C(Cn1cnc2ccccc2c1=O)Nc1cccc(S(=O)(=O)N2CCCCC2)c1 -81.4%, C=CCSc1nsc(NC(=O)Nc2cccc(C(C)=O)c2)n1 -85%, CC(=O)c1cccc(OCc2cc(C(=O)NC(C)Cc3cccnc3)no2)c1 (stereo not drawn) -85.8%, Cc1cc(C)nc(N/N=C/c2ccc([N+](=O)[O-])o2)n1 -83.7%, O=C(/C=C/c1ccc2c(c1)OCO2)NCc1ccc(F)cc1 -82.8%, COc1ccc(/C(N)=N/OC(=O)Cc2ccccc2)cc1 -87.5%, CCCc1ccc(OCCNC(=O)c2ccco2)cc1 -83.3%, O=C(CC1SCCNC1=O)Nc1ccc(Cl)c(Cl)c1 (stereo not drawn) -87.7%, C=CS(=O)c1sc(Cl)c(N2CCOCC2)c1[N+](=O)[O-] (stereo not drawn) -83.3%

Activity change, inactive:
COC(=O)c1ccc(CSc2nncn2C)cc1 9.24%, COc1cc(C=O)c(Br)cc1OCC(=O)NCc1ccccc1 15.5%, Cc1cccc(N2CCN(S(=O)(=O)c3ccc(-c4cc(C)no4)s3)CC2C)c1 (stereo not drawn) 7.14%, COc1ccc(NC(=O)[C@H](NC(=O)[C@@H]2Cc3ccccc3CN2)c2ccccc2)cc1 13.8%, COc1ccccc1NC(=O)COC(=O)Cc1ccc(S(=O)(=O)N2CCCCC2)s1 2.99%, CC1=CC=CC2=N/C(=N\S(=O)(=O)c3ccc(F)cc3F)c3ccccc3CN12 21.6%, CCc1ccc(C(=O)CSc2nnc(C)c(=O)[nH]2)cc1 17.8%, COc1ccc(C(=O)NCc2nnc(SCC(=O)NC3=NCCS3)n2C)cc1 -5.32%, CC1(C)C/C(=N/Nc2ccc([N+](=O)[O-])cc2[N+](=O)[O-])C(C)(C)O1 18.5%, Cc1c(CC(=O)N2CCN(C(=O)C3COc4ccccc4O3)CC2)c(=O)oc2c(O)c(O)ccc12 (stereo not drawn) 10.9%, Cc1ccc(C(=O)NNC(=O)c2ccncc2)cc1S(=O)(=O)N1CCCCC1 18%, O=C(CC1NCCNC1=O)Nc1cc(Cl)cc(Cl)c1 (stereo not drawn) 4.37%, CCc1ccccc1NC(=O)CCOc1ccccc1 24.5%, O=C(Cc1ccc(F)cc1)N/N=C/c1ccc2c(c1)OCO2 14.4%, CC(=O)N1c2ccc(S(=O)(=O)N3CCC(C(=O)NC4CCCC(C)C4C)CC3)cc2CC1C (stereo not drawn) 26.4%, CCNC(=O)N1CCCC(C(=O)c2ccc(-c3ccccc3)cc2)C1 (stereo not drawn) -9.07%, CCN(CC(=O)Nc1cccc(S(=O)(=O)N2CCCCC2)c1)Cc1ccccc1 24.8%, COc1ccc(C)cc1N(CC(=O)NC(C)c1ccccc1)S(C)(=O)=O (stereo not drawn) 17.3%, Cc1ccc(-c2noc(CN3CCN(Cc4ccccc4)CC3)n2)cc1 -10.7%, CCOc1ccc(S(=O)(=O)Nc2ccncc2)c(C)c1C 21.3%, COc1cc(C(=O)NCc2ccncc2)cc(Br)c1OCc1ccccc1 36.8%, CCN(CC)c1ccc(S(=O)(=O)N2CCCCC2)cc1NC(=O)C1=COCCO1 0.314%, CC(=O)c1ccc(S(=O)(=O)N(C)CCCC(=O)N(C)Cc2ccccc2F)cc1 21.5%, CCc1ccc(-c2cc(C)no2)cc1S(=O)(=O)NCCc1ccc(S(N)(=O)=O)cc1 9.18%, COc1cccc(C(=O)NC(=O)Nc2nc(C)cc(C(F)(F)F)n2)c1 11%, O=C(O)c1ccc(S(=O)(=O)N2CCC(Cc3ccccc3)CC2)cc1 38.4%, COc1ccc(OCCC(=O)c2ccc(OC)cc2)cc1 30.2%, S=C(NCc1ccc(Cl)cc1)NC12CC3CC(CC(C3)C1)C2 -20.7%, Cc1cc(C)n(CCNCc2c(C(=O)N3C[C@@H](C)O[C@@H](C)C3)nc3ccc(Cl)cn23)n1 11%, COc1ccc(-c2nn(-c3ccccc3)cc2/C=C\C(=O)Nc2ccc(C(=O)O)cc2)cc1 21.3%, CC(Oc1ccc(-c2ccccc2)c(F)c1)c1ccn(S(=O)(=O)c2cccc3ccccc23)n1 (stereo not drawn) 27.1%, CN(Cc1cccnc1)C(=O)c1cc(COc2ccc3ncccc3c2)on1 38.5%, CCc1nnc(NS(=O)(=O)c2ccc(NC(=O)c3cccc(OC(F)(F)C(F)F)c3)cc2)s1 24.2%, O=C(/C=C/c1ccc2c(c1)OCO2)NCc1cn2cc(Cl)ccc2n1 2.46%, CCN1C(=NCCc2cccnc2)N[C@@H](c2ccccc2)C(C(=O)OC)=C1C 8.09%, Cc1ccc(OCc2cc(C(=O)N(C)CCc3ccccc3)no2)cc1C 36%, O=C(COc1ncnc2c(Cl)cc(Cl)cc12)N1CCN(S(=O)(=O)c2ccccc2)CC1 8.92%, O=C(NC1CCN(C(=S)Nc2ccc(Cl)cc2)CC1)C1CCCCC1 16.7%, Cc1cc(C)nc(S/C=C/C(=O)c2ccccc2)n1 4.08%, CCCCCCNCCn1cnc2c(N)ncnc21 19.1%, C=CCO/N=C/C1=C(O)C(C(=O)OC)C(C)(C)CC1=O (stereo not drawn) 9.19%, CCOc1ccc(/C=N\NC(=O)c2c(C)nc3cc(C)ccn23)cc1 2.9%, COCC1CCN(C(=O)c2ccc3oc(Cc4ccccc4)nc3c2)C1 (stereo not drawn) 0.814%, CCN(CC(=O)NCc1cccs1)C(=O)c1cccc(S(=O)(=O)Nc2ccccc2OC)c1 5.29%, O=C(/C=C/c1ccco1)Nc1cccc(-c2nc3ccccc3[nH]2)c1 4.93%, CC(C)(C)c1ccc(Oc2ccc(N)cc2)cc1 -23.7%, Cc1ccc(C(=O)N2CCN(S(=O)(=O)N3CCOCC3)CC2)cc1 14.3%, CCCc1cc(=O)oc2c(C)c(OC(C)C(=O)NCC(O)c3ccccc3)ccc12 (stereo not drawn) 23.7%, O=C(N/N=C/c1ccc([N+](=O)[O-])o1)c1cn(-c2ccccc2)nc1-c1ccc(F)cc1 7.69%, CN(C(=O)CN1C(=O)S/C(=C\c2ccccc2F)C1=O)C1CCS(=O)(=O)C1 (stereo not drawn) 34.2%, Cc1cc(C)cc(NC(=O)COC(=O)c2cc(C)oc2C)c1 -17%, Oc1ccc2ccc3cccc[n+]3c2c1 42.1%, O=C(COc1ccc([N+](=O)[O-])cc1)Nc1ccc(N2CCCC2)cc1 44.5%, O=C(c1cc(-c2ccc(O)cc2)on1)N1CCOCC1 2.48%, Cc1csc(OCC(=O)Nc2ccc(C)c(C)c2)n1 15.5%, Cc1cc(C)c(C(N)=O)c(Cl)n1 -0.00035%, CN(C)c1ccc(/C=C/C(=O)c2ccc(C(C)(C)C)cc2)cc1[N+](=O)[O-] 19.9%, O=C(NC1CCCCC1)c1ccc(-c2ccc(Cl)cc2)o1 2.19%, CCCCCCC12CCC(C(=O)O)(CC1)CC2 24.4%, COc1ccc(CN(C)C(=O)c2cc(-c3ccc(C)cc3C)nc3ccccc23)c(OC)c1OC 10.3%, CC(=O)c1ccc2c(c1)OCCOCCOc1ccc(C(C)=O)cc1OCCOCCO2 17.9%, Cc1ccc(-c2nc3c(cnn3-c3ccccc3)c(=O)o2)cc1 9.58%, NC(=O)CN1CCCC1c1ccc2c(c1)OCCO2 (stereo not drawn) 22.1%, COc1cccc(NC(=O)NCCN2CCCCC2)c1 8.92%, Cn1ccc(=NC=C(C#N)C#N)c2ccccc21 22.8%, Cc1cccc(C)c1N1CCN(S(=O)(=O)N2CCOCC2)CC1 0.226%, Oc1ccc(-c2cccc(-c3ccc(O)cc3)c2)cc1 -10.9%, CCOC(=O)c1sc(NC(=O)c2sc(C)nc2C)nc1C 1.24%, O=C(NC(=S)NC1CCCCC1)c1ccc(Cl)cc1 6.82%, O=C(Cc1ccc([N+](=O)[O-])cc1)Nc1ccc(C(=O)N2CCOCC2)cc1 31%, CCN(C(=O)COc1cccnc1[N+](=O)[O-])C1CCS(=O)(=O)C1 (stereo not drawn) 32.7%, Cn1c(N)c(C(=O)COC(=O)C23CC4CC(CC(C4)C2)C3)c(=O)n(C)c1=O 12.7%, O=C(Nc1ccccc1)c1ccco1 10.6%, CCN(CC)c1ccc(NC(=O)c2ccc(=O)[nH]c2)cc1S(=O)(=O)Nc1ccc(OC)cc1 18.7%, CC(=O)c1nn(-c2ccc(C)cc2)cc1C(=O)c1cccc(Br)c1 14.3%, Cc1cc(-c2ccccc2)nc(N2CCC(C(=O)NC34CC5CC(CC(C5)C3)C4)CC2)n1 31.5%, O=C(NCc1cccc(CNC(=O)Nc2cccc(O)c2)c1)Nc1cccc(O)c1 3.61%
